Calls of active or inactive are those of the source. Unless noted, how the calls were made is not given here.
How the values were obtained:
[1] = test system: XIP peptide (Xip251-270) binding; experiment: small-molecule binders of XIP peptide, primary screen, biochemical, small-molecule microarray, fluorescence 635/667 nm, 0.1 µg/mL protein (AID 1182); settings: fluorescent protein binding, 635 nm, higher = more signal, called active from +8 up or from −8 down
XIP peptide (Xip251-270) = experiment: small-molecule binders of XIP peptide, primary screen, biochemical, small-molecule microarray, fluorescence 635/667 nm, 0.5 µg/mL protein (AID 1183); settings: small-molecule microarray binding, fluorescence 635 nm; higher = more signal
[2] = Plasmodium falciparum growth inhibition, primary screen, strain 3D7, DAPI fluorescence, 100 nL (AID 1184);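 further: parasites grown inside human red blood cells in medium with human serum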; settings: P. falciparum 3D7 growth, 3 d, higher = more signal
[3] = target: Homeobox protein Hox-A13 (Mus musculus) (UniProt Q62424); experiment: inhibitors of HoxA13-DNA binding, primary screen, biochemical, fluorescence polarization, labeled oligonucleotide (AID 1185); settings: 15 min, higher = more signal, called active from +8 up or from −8 down
[4] = inhibitors of hydroxyurea-induced Chk1 phosphorylation, primary screen, imaging, HeLa, phospho-Chk1 antibody, percent positive cells (AID 1186); settings: hydroxyurea-induced phospho-Chk1 immunofluorescence imaging, higher = more signal
[5] = inhibitors of hydroxyurea-induced Chk1 phosphorylation, primary screen, imaging, HeLa, phospho-Chk1 nuclear intensity (AID 1187); settings: hydroxyurea-induced phospho-Chk1 immunofluorescence imaging, higher = more signal

Sequence of Homeobox protein Hox-A13 (Mus musculus) (Q62424 whole entry, looked up): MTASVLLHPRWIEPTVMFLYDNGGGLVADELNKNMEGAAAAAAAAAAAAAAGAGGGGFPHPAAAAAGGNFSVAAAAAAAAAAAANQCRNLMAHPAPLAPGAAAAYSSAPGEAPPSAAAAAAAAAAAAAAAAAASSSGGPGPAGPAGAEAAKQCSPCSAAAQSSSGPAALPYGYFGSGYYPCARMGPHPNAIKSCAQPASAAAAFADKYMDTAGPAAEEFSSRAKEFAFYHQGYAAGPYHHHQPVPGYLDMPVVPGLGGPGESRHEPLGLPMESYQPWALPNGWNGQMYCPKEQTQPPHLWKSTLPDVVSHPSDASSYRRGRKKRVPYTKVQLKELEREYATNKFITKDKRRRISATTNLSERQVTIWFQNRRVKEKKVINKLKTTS

SMILES	composite z-score [1]	composite z-score (XIP peptide (Xip251-270))	z-score [2]	z-score [3]	z-score [4]	z-score [5]
CC1(C)[C@@H]2CC(C(O)C3C=CC4C(=O)N(c5ccccc5)C(=O)C4N3Nc3ccc([N+](=O)[O-])cc3)=C[C@H]1C2 (stereo partly specified)	0.19 (inactive)	0.797	-0.545	-2.94 (inactive)	0.0793 (inactive)	-0.261 (inactive)
COc1cc2c(cc1OC)CN(C(=O)[C@H]1[C@@H]3C(=O)O[C@@H](c4ccccc4)[C@@H](c4ccccc4)N3[C@@H](c3ccc(O)cc3)[C@]13C(=O)Nc1ccccc13)CC2	0.602 (inactive)	0.755	-0.044	-2.37 (inactive)	-0.169 (inactive)	-0.238 (inactive)
C=CCOC(=O)[C@H]1[C@@H]2C(=O)O[C@@H](c3ccccc3)[C@@H](c3ccccc3)N2[C@@H](c2ccc(OCCOC(=O)[C@H]3C[C@H]4C(=O)N[C@@H](CCCC[N+](C)(C)C)C(=O)N4[C@H]3c3ccc(O)cc3)cc2)[C@]12C(=O)Nc1ccc(I)cc12	1.7 (inactive)	0.848	0.615	-2.52 (inactive)	-0.324 (inactive)	-0.62 (inactive)
C=CCN1C(=O)[C@@]2(Cc3ccccc31)N=C(c1ccc(OCCCO)cc1)O[C@H]2c1ccccc1	0.619 (inactive)	0.801	-1.16	-4.35 (inactive)	-0.456 (inactive)	-0.416 (inactive)
CC(C)C(=C=CC[C@@H](O)c1ccc(OCCO)cc1)C[C@@H](O)COCc1ccccc1	0.372 (inactive)	0.195	-2.45	-3.75 (inactive)	-1.27 (inactive)	-0.437 (inactive)
CC(C)=CCCC(C)=CC(O)C1C=CC2C(=O)N(C)C(=O)C2N1Nc1ccccc1 (stereo unspecified)	0.438 (inactive)	0.624	-0.49	-3.34 (inactive)	-1.1 (inactive)	-1.34 (inactive)
CN(C)C(=O)[C@@]1(CCS(=O)(=O)c2ccccc2)COC(c2ccc(OCCCO)cc2)=N1	0.551 (inactive)	0.299	-0.697	-5.72 (inactive)	-0.0692 (inactive)	-0.023 (inactive)
CCCCCN1CC=CC23O[C@@H]4C=CCCOC(=O)C4[C@H]2C(=O)N(CCCCCO)[C@@H]3C1=O (stereo partly specified)	0.382 (inactive)	-0.0494	0.798	-4.21 (inactive)	0.251 (inactive)	0.408 (inactive)
COC(=O)C[C@H]1O[C@]2(C(=O)N(C)c3ccccc32)[C@@H](C)[C@@H]1[Si](C)(C)F	-0.0066 (inactive)	0.181	0.522	-1.19 (inactive)	0.23 (inactive)	0.843 (inactive)
[N-]=[N+]=NCc1ccccc1C[C@]1(C(N)=O)COC(c2ccc(OCCCO)cc2)=N1	0.154 (inactive)	0.817	-0.486	-4.67 (inactive)	-0.913 (inactive)	-0.959 (inactive)
COc1cc2c(cc1OC)CN(C(=O)[C@@H]1[C@H]3C(=O)O[C@H](c4ccccc4)[C@H](c4ccccc4)N3[C@H](c3ccc(O)cc3)[C@@]13C(=O)Nc1ccccc13)CC2	0.0997 (inactive)	0.686	-1.42	-2.32 (inactive)	-0.478 (inactive)	-0.728 (inactive)
C=CCC(OC(C)=O)[C@@H]1[C@@H](N(Cc2cccc3ccccc23)C(=O)c2ccc(-c3ccccc3)cc2)c2cc(OCCCO)ccc2N1C(=O)c1ccc2ccccc2c1 (stereo partly specified)	-0.176 (inactive)	0.0439	-1.55	-1.35 (inactive)	0.145 (inactive)	-0.0284 (inactive)
COCCCNC(=O)[C@@]1(C)c2ccccc2C(=O)N(C(C)C)[C@H]1c1ccc(CO)cc1	-0.102 (inactive)	0.246	-0.176	-1.71 (inactive)	-0.123 (inactive)	-0.397 (inactive)
CC(CO)N1C(=O)[C@@H]2C3C(=O)OCCC/C=C\[C@H]3OC23C=CCN(C(C)(C)C)C(=O)[C@@H]13 (stereo partly specified)	0.453 (inactive)	-0.0516	0.67	-4.72 (inactive)	-0.423 (inactive)	-1.21 (inactive)
C=CCNC(=O)[C@H]1[C@@H]2C(=O)O[C@@H](c3ccccc3)[C@@H](c3ccccc3)N2[C@@H](c2ccccc2OCCO)[C@]12C(=O)Nc1ccc(C#CCC(C(=O)OC)C(=O)OC)cc12	0.924 (inactive)	0.737	-2.25	-2.6 (inactive)	-0.0106 (inactive)	0.259 (inactive)
CCCC[C@@H]1C[C@H]1[C@@H](NC(=O)c1ccco1)c1ccccc1C(F)(F)F	0.259 (inactive)	-0.623	-0.7	2.24 (inactive)	0.445 (inactive)	-0.353 (inactive)
COc1ccccc1CN1C(=O)c2ccccc2[C@@H](C(=O)NC2CC2)[C@@H]1c1ccc(CO)cc1	0.98 (inactive)	0.835	-1.79	-2.46 (inactive)	0.0151 (inactive)	0.351 (inactive)
[N-]=[N+]=Nc1ccccc1[C@H]1OC(c2ccc(OCCCO)cc2)=N[C@@]1(CCS(=O)(=O)c1ccccc1)C(N)=O	1.21 (inactive)	0.941	-1.42	-4.72 (inactive)	-0.23 (inactive)	0.052 (inactive)
COC(=O)[C@@]1(Cc2ccccc2)[C@H]2c3cc(C(=O)N(C)C)n(Cc4ccsc4Br)c3C[C@H]2CN1C(=O)c1ccccc1	0.274 (inactive)	0.116	-1.51	-4.23 (inactive)	0.567 (inactive)	0.0591 (inactive)
O=C1O[C@@H](c2ccccc2)[C@@H](c2ccccc2)N2[C@@H](c3ccccc3OCCO)[C@]3(C(=O)Nc4ccccc43)[C@@H](C(=O)Nc3nc4ccccc4s3)[C@H]12	1.13 (inactive)	0.797	-1.54	1.91 (inactive)	0.489 (inactive)	0.794 (inactive)
COc1ccc(C#Cc2ccc3c(c2)[C@]2(C(=O)N3)[C@H](c3ccccc3OCCO)N3[C@H](c4ccccc4)[C@H](c4ccccc4)OC(=O)[C@H]3[C@@H]2C(=O)Nc2nc3ccccc3s2)cc1	0.881 (inactive)	0.68	-1.9	2.72 (inactive)	0.165 (inactive)	0.265 (inactive)
[N-]=[N+]=Nc1ccccc1[C@@H]1OC(c2ccc(OCCCO)cc2)=N[C@]1(CCS(=O)(=O)c1ccccc1)C(N)=O	1 (inactive)	0.629	-2.04	-4.11 (inactive)	-0.154 (inactive)	-0.0216 (inactive)
CC#CC(=O)Oc1ccccc1C=CC(=O)OCC	0.0524 (inactive)	0.106	-0.418	-2.38 (inactive)	0.367 (inactive)	0.195 (inactive)
COC(=O)[C@@]1(CCC(=O)OC(C)(C)C)N=C(c2ccc(OCCCO)cc2)O[C@H]1c1ccccc1N=[N+]=[N-]	1.35 (inactive)	0.664	-2.33	-2.14 (inactive)	0.114 (inactive)	-0.229 (inactive)
CN(C)CCCC[C@@H]1NC(=O)[C@@H]2C[C@H](C(=O)NCCCCCCN)[C@H](c3cccc(OCCO)c3)N2C1=O	1.57 (inactive)	0.919	0.0561	-3.85 (inactive)	-0.945 (inactive)	-0.708 (inactive)
CCN(CC)c1ccc(N2CC=CC34O[C@@H]5C=CCCOC(=O)C5[C@H]3C(=O)N(CCCCCCO)[C@@H]4C2=O)cc1 (stereo partly specified)	0.0059 (inactive)	0.375	-0.459	-5.73 (inactive)	-0.43 (inactive)	0.419 (inactive)
